JMJD2A Tudor inh: qHTS Assay for Inhibitors of JMJD2A-Tudor Domain | 390,000 compounds, 4.4% hits | Potency, µM (top dose mostly 114 µM), hits mostly inhibitors | AlphaScreen JMJD2A-Tudor / H3K4me3 peptide binding; further: nearly all actives have a fitted effect of over 50% in size
GCN5L2 inh: qHTS Assay for Inhibitors of GCN5L2 | GCN5L2 HAT assay, ThioGlo1 CoA-SH fluorescence | Potency, µM (series often up to 58.9 µM), usual class: inhibitors | 390,000 compounds, 0.21% hits
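GCN5L2 (20 nM) in 50mM HEPES pH 7.5, 0.1mM EDTA, 0.01% Tween-20 preincubated 15 min with compounds at room temperature. Reaction started with H3(1-25) 75uM, acetyl-CoA 70uM, ThioGlo1 50uM; CoA-thiol fluorescence (Ex340/Em540) read at 0 and 20 min.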
PLK1 PBD inh: qHTS for Inhibitors of PLK1-PDB (polo-like kinase 1 - polo-box domain): Primary Screen; Plk1 PBD binding of FITC phosphopeptide, fluorescence polarization; Potency, µM, usual class: inhibitors; 360,000 compounds, 2.8% hits; AID 720504, 2013; further: series mostly up to about 57 µM; nearly all actives have a fitted effect of over 65% in size
PI5P4Ka inh: qHTS for Inhibitors of phosphatidylinositol 5-phosphate 4-kinase (PI5P4K). Phosphatidylinositol 5-phosphate 4-kinase type-2 alpha (Homo sapiens), P48426. PI5P4Kalpha enzyme, ADP-Glo luminescence, 60 min; active compounds read low. max response, %. 330,000 compounds, 1.2% hits. AID 652105, 2013; active means max response of -50% or lower; inconclusive means between -30% and -50%; inactive means -30% or higher; further: value at the top dose of about 77 µM
Target sequence (P48426 whole entry, looked up): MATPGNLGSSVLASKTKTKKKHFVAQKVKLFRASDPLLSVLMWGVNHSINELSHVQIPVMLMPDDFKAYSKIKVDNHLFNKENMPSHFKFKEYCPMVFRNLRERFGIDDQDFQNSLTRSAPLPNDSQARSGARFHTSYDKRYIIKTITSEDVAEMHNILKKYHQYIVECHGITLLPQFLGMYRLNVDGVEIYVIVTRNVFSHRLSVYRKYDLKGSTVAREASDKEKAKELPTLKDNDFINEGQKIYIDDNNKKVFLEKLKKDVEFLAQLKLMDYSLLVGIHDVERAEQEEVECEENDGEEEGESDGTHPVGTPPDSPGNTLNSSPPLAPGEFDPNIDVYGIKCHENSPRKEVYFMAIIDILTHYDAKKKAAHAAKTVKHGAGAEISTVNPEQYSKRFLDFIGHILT
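qHTS, 1536-well: enzyme/substrate mix, compound by pin tool, 5 microM ATP final; RT 60 min; ADP-Glo reagents 1 (45 min) then 2 (30 min); luminescence.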
HP1b chromo inh: HTS for Inhibitors of HP1-beta Chromodomain Interactions with Methylated Histone Tails; Chromobox protein homolog 1 (Homo sapiens), P83916; AlphaScreen HP1-beta / biotin-H3K9me3 peptide binding; Potency, µM (series often up to 114 µM), actives largely listed as inhibitors; 390,000 compounds, 0.56% hits; AID 540317, 2011; further: nearly all actives have a fitted effect of over 70% in size
Target sequence (P83916 whole entry, looked up): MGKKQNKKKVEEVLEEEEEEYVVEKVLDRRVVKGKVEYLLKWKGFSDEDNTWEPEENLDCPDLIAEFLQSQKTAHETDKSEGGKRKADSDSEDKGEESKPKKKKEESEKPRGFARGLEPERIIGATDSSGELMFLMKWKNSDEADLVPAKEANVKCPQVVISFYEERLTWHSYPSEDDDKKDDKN
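Compound inhibition of the preformed complex between 50 nM HP1-beta and 50 nM biotinylated H3K9me3 peptide was read by AlphaScreen. Buffer was PBS pH 7.4 with 0.01% Tween-20. Incubations ran 30 min at room temperature, with 10 ug/mL donor/acceptor beads.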
BAZ2B inh: qHTS Assay for Inhibitors of BAZ2B; Bromodomain adjacent to zinc finger domain protein 2B (Homo sapiens), Q9UIF8; AlphaScreen BAZ2B-H3K14Ac peptide displacement; Potency, µM (titrated, usually from 114 µM), most hits filed as inhibitors; 360,000 compounds, 4.4% hits; further: nearly all actives have a fitted effect of over 60% in size
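BAZ2B (50 nM) with biotin-H3(5-23)K14Ac peptide (50 nM) in PBS pH 7.4, 0.01% Tween-20, preformed 30 min, then compound 30 min at room temperature; top concentration 110uM. AlphaScreen streptavidin donor/nickel chelate acceptor beads (10 ug/mL final), 20 min dark, signal read.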
Large screens that a line does not name were inactive. Sampled rows, rich in hits. Any-hit rate of the full collection: about 7%. Unless noted, the call rests on the fitted dose curve; in most records, active means well fitted curve in the direction sought with a large enough effect; inconclusive means small, poorly fitted or top-dose-only effect, or another doubt; inactive means no such curve, though single readings can be large; an effect the other way counts as inactive or inconclusive.

O=[N+]([O-])c1ccc(S(=O)(=O)c2cccc(C(F)(F)F)c2)nc1	PLK1 PBD inh 2.7µM (no result: GCN5L2 inh, BAZ2B inh)
O=C(CNC(=O)OCc1ccccc1)NCC(=O)NC(Cc1c[nH]c2ccccc12)C(=O)O (stereo unspecified)	none (no result: JMJD2A Tudor inh, GCN5L2 inh, HP1b chromo inh, BAZ2B inh)
O=C(N/N=C/c1ccccc1)c1ccco1	none
O=C1NN(c2ccccc2)C(=O)C1=Cc1ccccc1	PLK1 PBD inh 11µM (no result: JMJD2A Tudor inh, GCN5L2 inh, HP1b chromo inh, BAZ2B inh)
O=C(CNCc1ccc(F)cc1)Nc1ccc(C(=O)N2CCCCC2)cc1	JMJD2A Tudor inh 1.12µM, HP1b chromo inh inconclusive, BAZ2B inh 31.6µM
O=C(Nc1nnc(-c2ccncc2)o1)C1CCCCC1	JMJD2A Tudor inh 20µM, BAZ2B inh 50µM
COc1cc(NC(=O)Cc2cccs2)cc(OC)c1	PLK1 PBD inh 3.4µM, HP1b chromo inh inconclusive
COc1cccc(-c2ncc3ccccn23)c1	JMJD2A Tudor inh 3.55µM, HP1b chromo inh 15.8µM, BAZ2B inh 35.5µM
COC(=O)c1c(NC(=O)CCC(=O)O)sc(Cc2ccccc2)c1C	PLK1 PBD inh inconclusive, BAZ2B inh inconclusive
CC1(C)CC(=O)C(C(=O)/C=C/c2ccco2)C(=O)C1	JMJD2A Tudor inh inconclusive, PLK1 PBD inh 9.5µM, PI5P4Ka inh inconclusive, HP1b chromo inh inconclusive, BAZ2B inh inconclusive
CCN1C[C@@H]2[C@@H]3C(=O)N(C)C(=O)[C@@H]3[C@](Cc3ccccc3)(C1=O)N2C(=O)c1ccc(F)cc1	none (no result: GCN5L2 inh, BAZ2B inh)
CN(C)c1ccc(C2(c3ccc(N(C)C)cc3)OC(=O)c3cc(N)ccc32)cc1	JMJD2A Tudor inh 28.2µM, GCN5L2 inh inconclusive, HP1b chromo inh 15.8µM, BAZ2B inh 17.8µM
CC(=O)OCCNc1cc(Sc2nc3ccccc3[nH]2)c2nonc2c1[N+](=O)[O-]	JMJD2A Tudor inh 56.2µM, PLK1 PBD inh 2.67µM, HP1b chromo inh inconclusive, BAZ2B inh inconclusive
Cc1nccn1CCc1n[nH]c(=S)n1Cc1ccccc1	JMJD2A Tudor inh 40µM
CON=C(C(=O)NC1C(=O)N2C(C(=O)O)=C(CSc3nc(=O)c(=O)[nH]n3C)CSC12)c1csc(N)n1 (stereo unspecified)	JMJD2A Tudor inh 50.1µM, PLK1 PBD inh inconclusive (no result: GCN5L2 inh, BAZ2B inh)
CCOc1ccc(C2C(C(=O)OC)=C(C)NC3=C2C(=O)c2ccccc23)cc1OC (stereo unspecified)	JMJD2A Tudor inh inconclusive, HP1b chromo inh inconclusive (no result: PLK1 PBD inh, PI5P4Ka inh)
Cn1c(CNc2ccc(Cl)cc2)nc2ccccc21	none
O=C(NCc1ccc(Cl)cc1)c1ccc2oc(=O)n(Cc3ccccc3)c2c1	none (no result: PLK1 PBD inh, PI5P4Ka inh)
COc1ccccc1CNC(=O)C(=O)NCC(c1cccs1)S(=O)(=O)c1ccccc1 (stereo unspecified)	none (no result: PLK1 PBD inh, PI5P4Ka inh)
Cc1csc(=NC(=O)c2ccccc2)n1Cc1ccco1	none (no result: PI5P4Ka inh)
CC1CCCCN1S(=O)(=O)c1ccccc1[N+](=O)[O-] (stereo unspecified)	none
Cc1ccc(N(C)S(=O)(=O)c2cccc(C(=O)NCC(c3ccco3)N3CCCC3)c2)cc1 (stereo unspecified)	none
COC(=O)c1ccc(Cn2c(O)c(N=NC(N)=S)c3ccccc32)o1	JMJD2A Tudor inh inconclusive, PI5P4Ka inh -57, BAZ2B inh inconclusive
O=[N+]([O-])c1cc([N+](=O)[O-])c2c(=Nc3ccccc3)n(-c3ccccc3)n(O)c2c1	JMJD2A Tudor inh inconclusive, GCN5L2 inh inconclusive, PLK1 PBD inh 5.97µM, PI5P4Ka inh inconclusive, HP1b chromo inh inconclusive, BAZ2B inh 20µM
CCN(CC)CCCNC(=O)C1CCC(CNS(=O)(=O)c2c(C)cc(C)cc2C)CC1 (stereo unspecified)	none
CCSc1nc2sc3c(c2c(=O)n1-c1ccc(C)cc1)CCCC3	none (no result: PLK1 PBD inh, PI5P4Ka inh)
CCOc1ccc(C2Nc3cccc4cccc(c34)N2)cc1OC	JMJD2A Tudor inh inconclusive, HP1b chromo inh 50µM
CCOc1ccccc1CNc1ccc(O)cc1	JMJD2A Tudor inh 56µM, PLK1 PBD inh inconclusive, PI5P4Ka inh inconclusive, HP1b chromo inh inconclusive, BAZ2B inh 35µM
Cc1ccc2c(c1)C(=O)C(=O)N2Cc1ccc(OC(C)C)cc1	HP1b chromo inh inconclusive, BAZ2B inh inconclusive (no result: PLK1 PBD inh, PI5P4Ka inh)
O=C(Nc1ccc2oc(-c3cc(Br)ccc3Cl)nc2c1)c1cc2ccccc2o1	GCN5L2 inh inconclusive, BAZ2B inh 79µM (no result: PLK1 PBD inh, PI5P4Ka inh)
CC(=O)c1ccc(N2CCOCC2)cc1O	none (no result: JMJD2A Tudor inh, PLK1 PBD inh, PI5P4Ka inh, HP1b chromo inh, BAZ2B inh)
Cc1cc(=O)c2ccccc2n1Cc1ccccc1	none
COc1ccc(NC(=O)/C(C#N)=C\c2cc(C)n(-c3ccc(Oc4ccc([N+](=O)[O-])cn4)cc3)c2C)cc1	none
O=C(OCc1ccc(Br)cc1)c1cnc(Cl)c(Cl)c1	JMJD2A Tudor inh 71µM
CSC1=NSC2=NC(=O)/C(=C/c3coc4ccccc4c3=O)C(=N)N12	PLK1 PBD inh 21µM, PI5P4Ka inh -61
O=c1[nH]c(=O)c2nc(-c3ccc(Cl)cc3)cnc2[nH]1	PI5P4Ka inh inconclusive, HP1b chromo inh inconclusive
Cc1ccc(-n2c(=O)c3c(C)c(C)sc3n(Cc3ccc(F)cc3Cl)c2=O)cc1C	none (no result: PLK1 PBD inh, PI5P4Ka inh)
O=C(COc1cccc(Br)c1)N/N=C1\CCSC1	JMJD2A Tudor inh 71µM, PLK1 PBD inh 21µM
CCOC(=O)N1CCN(c2cc3[nH]c(=S)[nH]c3cc2F)CC1	JMJD2A Tudor inh 44.7µM (no result: PI5P4Ka inh)
CC(C)N(CCCNC(=O)CC1Oc2ccccc2NC1=O)Cc1ccccc1 (stereo unspecified)	JMJD2A Tudor inh inconclusive, PLK1 PBD inh 27µM
O=[N+]([O-])c1ccccc1C1Nc2cccc3cccc(c23)N1	JMJD2A Tudor inh 40µM, HP1b chromo inh inconclusive, BAZ2B inh 32µM
COc1cccc(S(=O)(=O)N(C)C[C@H]2OCc3cn(nn3)CCCC(=O)N([C@H](C)CO)C[C@@H]2C)c1	none (no result: JMJD2A Tudor inh, GCN5L2 inh, HP1b chromo inh, BAZ2B inh)
CC1CCCN(Cc2nc3c(c(=O)n(C)c(=O)n3C)n2Cc2ccc(Cl)cc2Cl)C1 (stereo unspecified)	none (no result: PLK1 PBD inh, PI5P4Ka inh, BAZ2B inh)
O=S(=O)(Nc1ccc(NS(=O)(=O)c2ccccc2)c(Cl)c1)c1ccccc1	none (no result: GCN5L2 inh, BAZ2B inh)
CCOC(=O)C(C)N1C(=O)S/C(=C/c2cc(C)n(-c3ccncc3)c2C)C1=O (stereo unspecified)	JMJD2A Tudor inh inconclusive, BAZ2B inh inconclusive
O=C(O)c1ccccc1SC1CC(=O)N(c2ccccc2)C1=O (stereo unspecified)	JMJD2A Tudor inh inconclusive
O=c1c2ccccc2oc2cc(-c3ccc(CN4CCOCC4)cc3)ccc12	none
CC1CCN(S(=O)(=O)c2ccc3c(c2)CCC(=O)N3CC(=O)Nc2cccc(C#N)c2)CC1	BAZ2B inh 50µM (no result: PLK1 PBD inh, PI5P4Ka inh)
COC(=O)c1ccc(NC(=O)C(=O)NCC2CCCO2)cc1 (stereo unspecified)	PLK1 PBD inh 30µM

Assay outcomes: PubChem, National Center for Advancing Translational Sciences (NCATS)
